Hits are enriched below; roughly 21% of the tested compounds scored in any of these assays.
Pf growth 48h = inhibits P. falciparum growth in the first generation, 48 h; P. falciparum luciferase growth in erythrocytes, 48 h; Potency, µM (highest dose often 28.7 µM), actives largely listed as inhibitors; 310,000 compounds, 5.9% hits; AID 504832
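Here the parasites carry a stable luciferase gene and grow inside erythrocytes in Albumax-based RPMI medium with compound for one erythrocytic cycle. Activity is scored as loss of luminescent signal.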
Cycloheximide cs = counter-screen for Shiga toxin inhibitors: cycloheximide protein synthesis inhibition; max response, %; cell reporter, cycloheximide protein synthesis inhibition counterscreen; 300,000 compounds, 12% hits; in the data active means max response mostly above about 13%, no sharp cut-off; inactive means mostly below about 14%; further: read at 38.3 µM for the half of the compounds with a filed dose
Shiga inhibitor = inhibitors of Shiga toxin in Vero cells; Vero cells, Shiga toxin protein synthesis inhibition reporter; inhibition, % at 38.7 µM; 290,000 compounds, 9.2% hits; in the data active means inhibition mostly above about 28%, no sharp cut-off; inactive means mostly below about 43%
SARS PLP yeast = SARS-CoV PLP inhibition in yeast | S. cerevisiae expressing SARS-CoV PLpro, growth rescue | Potency, µM (series often up to 32.9 µM), hits mostly activators | 330,000 compounds, 0.19% hits | AID 485353; calls by dose curve; further: nearly all actives have a fitted effect of over 55% in size
NS1 inh = blocks influenza NS1 protein function; Potency, µM (doses to about 46.1 µM); 270,000 compounds, 0.4% hits; AID 2326; calls by dose curve; further: actives are rising curves; nearly all actives have a fitted effect of over 50% in size
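A cell-based growth assay was used: compounds that relieve NS1-induced slow growth of budding yeast raise OD600. Assay medium was yeast nitrogen base with ammonium sulphate and -URA supplement, pH 6.0, with 2% galactose.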
Pf growth 96h = P. falciparum growth inhibition at 96 hour, primary screen for plastid delayed-death inhibitors. AID 504834. Potency, µM (doses to about 28.7 µM), hits mostly inhibitors. P. falciparum luciferase reporter growth, 96 h. 320,000 compounds, 6.9% hits
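Two-generation exposure (96 h) targets delayed-death phenotype. Reporter parasites carrying integrated firefly luciferase, in red cells at 2% hematocrit and 0.05% parasitemia final, kept at 37 C, 5% CO2; luminescence loss indicates inhibition.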
Of the large screens only hits and unclear results are named; the others gave an inactive call. Unless noted, the call rests on the fitted dose curve; in most records, active means well fitted inhibition curve with a large enough effect; inconclusive means small, poorly fitted or top-dose-only effect, or another doubt; inactive means no such curve, though single readings can be large or run the other way.

COc1ccc(-c2c(C#CC(C)(C)O)c3ccccc3n2C)cc1	none (no result: Pf growth 48h, Cycloheximide cs, Shiga inhibitor, NS1 inh, Pf growth 96h)
OCC[C@H]1C[C@@H](O)[C@H](O)[C@]2(OCCc3ccccc32)O1	Pf growth 48h inconclusive (no result: Cycloheximide cs, Shiga inhibitor, NS1 inh)
Cc1ccc(CSc2nn3c(=O)c(C)nnc3s2)cc1	Pf growth 48h 8.3µM, Pf growth 96h inconclusive
CCOc1ccc(CCNC(=O)c2cc(=O)[nH]c3ccc(S(=O)(=O)N(CC)CC)cc23)cc1OCC	Pf growth 48h 15µM, Pf growth 96h inconclusive
COc1ccc2[nH]c(C(=O)Nc3cccc(C)n3)cc2c1	Cycloheximide cs 28.6, Shiga inhibitor 46.8
COCCNC(=O)c1onc(CSc2ccccc2)c1C(=O)NCCOC	none (no result: Cycloheximide cs, Shiga inhibitor, NS1 inh)
Cc1ccc(NC(=O)COC(=O)/C=C/c2cccs2)c(C)c1	none
CCc1ccc2[nH]c3nc(N/N=C/c4ccc(O)cc4O)nnc3c2c1	Pf growth 48h 8.3µM, SARS PLP yeast inconclusive (no result: Shiga inhibitor)
CC(=O)Nc1ccc(-c2csc(NC(=O)Cc3cccc(F)c3)n2)cc1	none
C1CC(CN2CCOCC2)CN(Cc2nc(CC3CC3)no2)C1 (stereo unspecified)	none
C/C(=N\N1CCN(c2ccccc2)CC1)c1ccco1	Cycloheximide cs 28, Shiga inhibitor active
NC(=O)[C@@H]1[C@@H]2C(=O)N(c3ccc(F)cc3)C(=O)[C@@H]2[C@H]2C=Cc3ccccc3N21	Pf growth 48h inconclusive, Pf growth 96h inconclusive
CC[N+]1=CN(c2ccccc2)C(C)=CC1(C)C	Pf growth 48h inconclusive, Pf growth 96h 4.1µM
COc1ccc(CCNC(=O)C2CCN(S(=O)(=O)c3cccc4nsnc34)CC2)cc1OC	Pf growth 48h inconclusive (no result: Pf growth 96h)
Clc1ccc(SCc2nc3ccccc3[nH]2)cc1	Cycloheximide cs 49.1, Shiga inhibitor active
COc1cc(-c2noc(-c3cccs3)n2)cc(OC)c1OC	Pf growth 48h inconclusive, Pf growth 96h inconclusive
COc1ccc2c(c1)CCc1c-2n[nH]c1C(=O)NCCC(C)C	Cycloheximide cs 43, Shiga inhibitor 88
CCCCN(CCCC)CCCN1CC(=O)N2[C@@H](Cc3c([nH]c4ccccc34)C2(C)C)C1=O	Pf growth 48h 9.3µM, Pf growth 96h inconclusive
Cc1ccc(S(=O)(=O)CCC(=O)OCn2nnc3ccccc3c2=O)cc1	none
NC(=O)c1ccc(N2CCN(c3ccc(O)cc3)CC2)c([N+](=O)[O-])c1	Pf growth 48h inconclusive, Pf growth 96h 1.65µM
CCN(CC(=O)Nc1c(F)cccc1F)C(=O)c1csc2c1CCCC2	none (no result: Cycloheximide cs, Shiga inhibitor, NS1 inh)
COc1ccc(NC(=O)C2=CC(c3ccco3)=NS(=O)(=O)N2C)cc1	Cycloheximide cs 16.7
O=C(NCc1ccco1)c1cc(-c2cccc(Cl)c2)on1	Cycloheximide cs 33, Shiga inhibitor 38
Cc1c(C(=O)Nc2ccc(S(=O)(=O)N3CCOCC3)cc2)cccc1[N+](=O)[O-]	Pf growth 96h inconclusive (no result: Shiga inhibitor)
CC(Oc1ccccc1)c1ccn[nH]1 (stereo unspecified)	none
CCc1cccc(CC)c1NC(=O)NC1CCCCC1	none
CC(=O)c1c(C)[nH]c(C(=O)C(C)Sc2nnc(NC3CC3)s2)c1C (stereo unspecified)	Pf growth 48h 13µM, Pf growth 96h 9.3µM (no result: Cycloheximide cs, Shiga inhibitor, NS1 inh)
COc1cccc(OCc2cc(C(=O)N3CCC(c4ccncc4)CC3)no2)c1	none
COc1ccc(OC(=O)c2c(C)nn(-c3ccccc3)c2C)cc1	Cycloheximide cs 52, Shiga inhibitor 70
Cc1ccc(Oc2ncc(-c3ccc(Cl)cc3)cn2)cc1	none
CN(C)c1oc(COc2ccccc2F)nc1C#N	Cycloheximide cs 29, Shiga inhibitor 59
CC(=O)N1CCc2cc(S(=O)(=O)CCC(=O)N3CCN(c4ccccn4)CC3)ccc21	Pf growth 48h inconclusive
O=C(OCc1ccc(COC(=O)c2ccccn2)cc1)c1ccccn1	Cycloheximide cs 29.7, Shiga inhibitor 66.3 (no result: Pf growth 96h)
Cc1ccc(Oc2ccc(Cl)cc2N)cc1	Cycloheximide cs 38, Shiga inhibitor 100
CCn1c(COc2ccc(C)cc2)nc2ccccc21	Cycloheximide cs 44, Shiga inhibitor 79
C=CCn1cc(/C=N/NC(=O)COc2cccc3cccnc23)c2ccccc21	Pf growth 96h inconclusive
COc1ccc(C(=O)Nc2sc3c(c2C#N)CCN(C(C)=O)C3)cc1	Pf growth 48h inconclusive (no result: NS1 inh)
Cc1ccc(-c2nc3c(c(SCC(=O)N4CCOCC4)n2)Cc2c(CO)cnc(C)c2O3)cc1	Pf growth 48h 7.4µM
Cc1c(N/C(=N/S(=O)(=O)c2ccccc2)c2ccc(Cl)cc2)c(=O)n(-c2ccccc2)n1C	none
C/C(=N\NC(=O)CNC(=O)c1ccco1)c1ccc(Br)cc1	none
NC(=O)CC(NC(=O)c1ccccc1)c1ccc(N2CCN(c3ccccc3)CC2)c([N+](=O)[O-])c1 (stereo unspecified)	Pf growth 96h 14.7µM
O=C(Nc1cccc(NC(=O)c2ccc(-c3cccc(Br)c3)o2)c1)c1ccco1	Pf growth 48h inconclusive, Cycloheximide cs 58, Shiga inhibitor 73
CN1C(=O)[C@@H]2[C@H](C1=O)[C@@H]1C(=O)Nc3ccccc3C(=O)N1[C@@H]2c1ccc(Br)cc1	none (no result: Cycloheximide cs, Shiga inhibitor, NS1 inh)
CCC(=O)Nc1ccc(C(=O)CN2CCC(C)CC2)cc1	Pf growth 96h inconclusive (no result: NS1 inh)
COc1cccc(/C=C2\Oc3cc(OCC(=O)N4CCCCC4)ccc3C2=O)c1OC	Pf growth 48h inconclusive, Shiga inhibitor 45, Pf growth 96h inconclusive
CC(=O)c1ccc(OCc2cc(C(=O)N3CC[C@@H]4CCCC[C@H]4C3)no2)cc1	Cycloheximide cs 75, Shiga inhibitor 104
CC(C)(C)c1ccc(OCC(=O)NCc2ccco2)c(Br)c1	Cycloheximide cs 30
COc1ccc(-c2cc(C)no2)cc1S(=O)(=O)NCCc1ccco1	Pf growth 48h inconclusive, Pf growth 96h inconclusive
O=C(CCc1nc2ccccc2[nH]1)Nc1ccc2c(c1)OCCO2	Pf growth 96h 1µM
CC(C)CNC(=O)c1ccccc1NC(=O)c1ccc(CN2CCOCC2)cc1	Pf growth 48h 8.28µM
NCc1ccc(-c2nc3ccccc3o2)cc1	Cycloheximide cs 59, Shiga inhibitor 93 (no result: Pf growth 96h)
Cc1ccc(NC(=O)C23CCC(C)(C(=O)[C@H]2Br)C3(C)C)cc1 (stereo partly specified)	none
Cc1ccc(/C=N/NC(=O)c2cc3c(s2)CCCC3)o1	Pf growth 48h 8.3µM, Pf growth 96h inconclusive (no result: Cycloheximide cs, Shiga inhibitor, NS1 inh)
O=C(OCc1ccccc1)c1cc(S(=O)(=O)N2CCCCC2)ccc1N1CCOCC1	Pf growth 48h inconclusive, Pf growth 96h 11.7µM (no result: Cycloheximide cs, Shiga inhibitor, NS1 inh)
CCC(C)[C@H]1COCCS(=O)(=O)N1Cc1ccc(Br)cc1 (stereo partly specified)	Pf growth 96h inconclusive
CC(C)c1ccccc1S(=O)c1ccccc1C(C)(C)O (stereo unspecified)	none (no result: Pf growth 48h, Cycloheximide cs, Shiga inhibitor, SARS PLP yeast, Pf growth 96h)
O=c1cc(/C=C/c2ccccc2)oc2ccccc12	Pf growth 48h inconclusive, Cycloheximide cs 47, Shiga inhibitor 107
O=C(CCC1CCCCC1)N1CCN(Cc2ccc3c(c2)OCO3)CC1	none (no result: Pf growth 96h)
CCCC(C(=O)NC1CCCC1)N(Cc1ccccc1Cl)C(=O)c1snc(C(N)=O)c1N (stereo unspecified)	Pf growth 48h inconclusive
O=C(COC(=O)/C=C/c1ccc(Cl)cc1Cl)Nc1cc(C(F)(F)F)ccc1N1CCOCC1	none
Cn1c(=O)[nH]c(=O)c2c1nc(N1CCCCCC1)n2CCCSc1nnnn1-c1ccccc1	Pf growth 48h inconclusive, Pf growth 96h 2.3µM
COCc1ccc(C(=O)OC(C)C(=O)Nc2c(C)n(C)n(-c3ccccc3)c2=O)cc1 (stereo unspecified)	Pf growth 96h inconclusive (no result: Cycloheximide cs, Shiga inhibitor, NS1 inh)
COc1cccc(CN(C)CC(=O)Nc2cccc(C(F)(F)F)c2)c1OC	Pf growth 48h inconclusive, Pf growth 96h inconclusive (no result: NS1 inh)
COc1cccc(C(=O)NCc2ccc3c(c2)OCO3)c1OC	Pf growth 96h inconclusive

Assay outcomes as filed in PubChem.
